GALR2 ag = GALR2 (human) receptor agonism; GALR2-expressing cells, agonist activation read-out; hit rate 0.48% among 140,000; AID 803; activation, % (test concentration not listed); in the data active = activation above about 5%, passing the limit was not always enough;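 note: 0% = vehicle buffer wells and 100% = reference agonist at full effect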
Target sequence (O43603 whole entry, looked up): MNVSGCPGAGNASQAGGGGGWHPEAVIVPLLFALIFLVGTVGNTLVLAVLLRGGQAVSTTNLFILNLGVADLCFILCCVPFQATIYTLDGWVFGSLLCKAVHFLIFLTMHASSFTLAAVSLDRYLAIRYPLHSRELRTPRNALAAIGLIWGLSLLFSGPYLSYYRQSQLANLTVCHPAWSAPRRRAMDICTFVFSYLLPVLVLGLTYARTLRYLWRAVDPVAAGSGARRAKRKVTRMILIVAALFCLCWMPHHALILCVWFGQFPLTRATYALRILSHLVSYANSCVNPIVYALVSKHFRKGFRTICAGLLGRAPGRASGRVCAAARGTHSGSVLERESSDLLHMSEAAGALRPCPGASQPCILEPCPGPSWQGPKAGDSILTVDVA
GALR2 antag = blocks the human galanin receptor 2; GALR2-expressing cells, antagonist mode; inhibition, % at 4 µM; hit rate 0.39% among 140,000; AID 828;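 note: cells stimulated with galanin 1-16 at roughly its EC80; 0% = agonist challenge control and 100% = basal control without agonist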
SDO1 yeast rescue = compounds rescuing growth of sdo1-depleted yeast, bone marrow failure model. z-score at 10 µM. hit rate 0.21% among 140,000. S. cerevisiae sdo1-depleted JHY4D growth rescue, OD600 30 h; active compounds read high; pdr5 snq2 efflux-pump mutant strain. AID 817;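 active = z-score above 3 at both the 24 hr and the 30 hr optical density reads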;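 note: z-score against mean and SD of all compound wells on the same plate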
FAK inh = blocks human focal adhesion kinase activity; inhibition, %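 (tested at 7 µM)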; hit rate 0.84% among 97,000; Q05397; biochemical FAK kinase activity assay; in the data active = inhibition above about 19%;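 note: 0% = DMSO and 100% = reference compound high control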
S1P2 antag = S1P2 (human) receptor antagonism; inhibition, % at 5 µM; hit rate 0.21% among 97,000; cell-based S1P2 antagonist assay, inhibition at 5 uM; O95136; in the data active = inhibition above about 45%;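 note: CRE beta-lactamase reporter cells expressing human S1P2 stimulated with S1P; 0% = agonist at EC80 alone and 100% = agonist plus reference antagonist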
S1P2 ag = S1P2 (human) receptor agonism. AID 729. S1P2-expressing cell line, agonist reporter read-out. activation, % at 4.5 µM. O95136. hit rate 0.46% among 97,000; in the data active = activation above about 16%;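 note: 0% = vehicle low control and 100% = maximal reference agonist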
GALR2 blk conf = GALR2 (human) antagonism confirmed; shares compounds with GALR2 antag; GALR2-expressing cells, antagonist mode, inhibition; inhibition, % at 4 µM; hit rate 60% among 480;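 note: cells stimulated with galanin at about its EC80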
BLA inhib ctr = beta-lactamase inhibition, GALR2 counterscreen; shares compounds with GALR2 antag; CHO NFAT-BLA reporter, beta-lactamase FRET, thapsigargin-stimulated; inhibition, % at 4.2 µM; hit rate 36% among 480;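 active = inhibition above the mean inhibition across tested compounds plus 3 SD, cut at about 27% in these data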;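 note: 0% = 500 nM thapsigargin stimulated wells and 100% = unstimulated BSA only wells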
* = called active by the depositor; . = not tested or not shown. Shown are actives, neighbours in structure and some others; about 1.9% of the full set was active somewhere. Cut-off read from the data, not from the text of the source, unless noted: active = inhibition above about 27%; inactive = the rest.

SMILES	GALR2 ag	GALR2 antag	SDO1 yeast rescue	FAK inh	S1P2 antag	S1P2 ag	GALR2 blk conf	BLA inhib ctr
Cc1cnc(NC(=O)Cc2c[nH]c3ccccc23)s1	-3	33*	0.32	3	10	-7	25	5
COc1ccc(OC)c(NC(=O)CSc2ncnc3c2cnn3-c2ccccc2Cl)c1	-1	31*	-0.89	1	81*	-3	49*	18
Cc1ccc(S(=O)(=O)Nc2ccc3nc(C)sc3c2)cc1	0	15	-0.99	-10	6	-3	.	.
Cc1ccc(S(=O)(=O)N(C)Cc2ccc(C(=O)N/N=C/c3ccc(OC(F)F)cc3OC(F)F)cc2)cc1	-1	4	-0.82	.	.	.	.	.
CCOc1ccc(C(=O)c2cc([N+](=O)[O-])ccc2N2CCOCC2)cc1	2	51*	-0.76	.	.	.	30*	68*
CCOc1cc(C2CC(=O)c3c(ccc4ccccc34)N2)ccc1O (stereo not given)	-1	-5	-0.09	3	7	-6	.	.
COC(=O)c1c(NC(=S)Nc2ccccc2Cl)sc(C)c1C	-2	12	0.06	-4	-15	-5	.	.
Cc1[nH]nc(-c2ccc(O)c(C)c2O)c1-c1cnn(-c2ccccc2)c1	-1	-11	-2.3	9	-16	-6	.	.
COc1cc(CNCc2ccccn2)ccc1OCc1ccc(Cl)cc1	0	-11	0.39	.	.	.	.	.
O=C(Cc1sc(-c2ccccc2Cl)nc1-c1ccccc1)Nc1ccc(F)cc1	-2	-6	0.37	-2	-11	-8	.	.
Cn1c(-c2c(N)n(CCc3ccccc3)c3nc4ccccc4nc23)nc2ccccc21	0	36*	-1	0	59*	-8	45*	54*
CCN(Cc1cc(=O)n2ccsc2n1)c1cccc2ccccc12	-1	6	-0.86	.	.	.	.	.
O=C(Nc1ccccc1)c1nnsc1S(=O)c1ccc(Cl)cc1 (stereo not given)	-4	39*	-2	3	64*	-6	35*	56*
Cc1ccccc1-n1c(CSC(=N)N)nc2ccccc2c1=O	-2	31*	0.94	-2	-6	-5	10	11
O=C(c1ccccc1)N(c1ccccc1)C1C=CS(=O)(=O)C1 (stereo not given)	-1	5	-0.15	-2	1	-1	.	.
Nc1nc(SCc2ccc(Cl)cc2Cl)nc2nc3c(cc12)CCCC3	1	-2	-0.86	.	.	.	.	.
CCN(CC)S(=O)(=O)c1cc(C)ccc1SC	1	3	-0.52	.	.	.	.	.
COC(=O)Cn1c(=NC(=O)c2sc3ccccc3c2Cl)sc2cc(S(N)(=O)=O)ccc21	0	1	1.1	.	.	.	.	.
Cc1ccc(-c2cc(C(=O)N(C)Cc3cnn(C)c3C)c3cc(Br)ccc3n2)cc1	0	28*	-0.68	.	.	.	24	6
Cc1cc(C)c(C(=O)Nc2ccc(Br)c(C(F)(F)F)c2)c(C)c1	-2	7	-0.8	.	.	.	.	.
O=C(CN1CCCC1=O)NC1(C(F)(F)F)NC(=O)N(Cc2ccccc2)C1=O (stereo not given)	0	-1	-1.1	2	17	-5	.	.
Nc1nonc1C(=O)NCCNCc1cc(Br)ccc1OCc1ccccc1F	-2	32*	0.11	7	73*	-3	33*	52*
Cc1c(O)c(CN2CCCC2)cc2c3c(c(=O)oc12)CCC3	2	-6	0.64	3	-13	2	.	.
CC(=O)C1=C(c2ccc(Br)cc2)C(=O)c2ccccc2C1=O	-2	35*	-1.9	.	.	.	26	16
CCc1nnc(NC(=O)CSc2nnc(-c3ccccc3NC(=O)c3ccccc3)o2)s1	-1	-13	0.12	2	26	-1	.	.
CCc1nnc(NC(=O)C=C(C)C)s1	-4	28*	1.4	-1	6	-2	9	11
N#Cc1c(-c2ccco2)nc(SCc2ccc(F)cc2)[nH]c1=O	-1	-6	1.3	-5	5	-1	.	.
COc1ccc(CCNc2c(C)c(C)nc3ncnn23)cc1	-1	31*	0.39	1	69*	-9	39*	9

Compound activity (PubChem BioAssay)
